Out of some 2,400 compounds screened, about 1,800 (75%) were called active. Cut-off read from the data, not from the text of the source: active = inhibition above about 22%; inactive = the rest. So high a share suggests a set chosen from earlier hits. Not all results are given here.

The test can be described thus: calcium response inhibition in counter-screen line – cell-based, fluorescence, counter-screen for hTAAR1 antagonist project (AID 651780).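 Note: CHO-Ga16 host cells stimulated with ATP at an EC80 level; 0% = agonist EC80 plus vehicle and 100% = vehicle without agonist.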 The following applies: counterscreen cell line, antagonist mode, at 3 µM, hits give high values.
As to `COc1ccc(C(=O)Oc2ccc(-c3nnco3)cc2)cc1S(=O)(=O)N1CCOCC1`, the inhibition is 25.1% (active).

Take `Cc1ccc(C)c(N2CCN(C(=O)CCCCCn3c(=S)[nH]c4ccc(N5CCOCC5)cc4c3=O)CC2)c1`: the inhibition is 44.4% (active).

For the molecule `COc1ccc(C(=O)Nc2ccccc2C(=O)N/N=C/c2ccc(O)c(OC)c2)cc1`, the inhibition was 38.3% (active).

For `CCCCNc1c(-c2cccc(Sc3ccc(OC)cc3)c2)nc2ccccn12`, the inhibition is 42.4% (active).

For `COc1ccc(OC)c2[nH]c(=O)c(CCNC(=O)C(=O)c3c[nH]c4ccccc34)cc12`, the inhibition is 26.8% (active).

Turning to `CSCCC(NC(=O)COc1ccccc1)C(=O)OCC(=O)c1cc2ccccc2o1` (centres undefined), the inhibition is 24.2% (active).

Turning to `C=CCC[C@@H](Cc1ccc(F)cc1)C(=O)O[C@H](CNC(=O)[C@H](CC=C)CC(=O)N(CCO)Cc1ccccc1)c1ccccc1`, the inhibition was 39.2% (active).

For `O=C(N/N=C/c1ccc(OC(=O)c2ccccc2Cl)cc1)c1ccc(O)cc1`, the inhibition is 36.3% (active).

For the molecule `Cc1cccc(NC(=O)c2ccc(COc3ccccc3[N+](=O)[O-])o2)n1`, the inhibition was 15.8% (inactive).

Regarding `COc1ccc(CC(=O)Nc2c(C(N)=O)oc3ccccc23)cc1`, the inhibition is 22.3% (active).

`C=CCc1cc(S(=O)(=O)c2ccc(O)c(CC=C)c2)ccc1O`: the inhibition is 18.2% (inactive).

`Oc1ccc(/C=N/Nc2nc(-c3ccccc3F)nc3ccccc23)c(O)c1`: the inhibition was 38.2% (active).

Regarding `O=C(NCc1ccc2c(c1)OCO2)c1c(-c2ccsc2)sc2ccccc12`, the inhibition is 21.1% (inactive).

`COc1cc(SC#N)ccc1N=Cc1c(C)[nH]n(-c2ccc(C)cc2)c1=O`: the inhibition was 87.2% (active).

As to `O=C(COC(=O)CCCSc1nc2ccccc2[nH]1)Nc1ccc(Oc2ccccc2)cc1`, the inhibition was 39.8% (active).

For `Nc1nonc1-n1nnc(C(=O)N/N=C/c2c[nH]c3ccccc23)c1-c1ccccc1`, the inhibition is 29.3% (active).

As for `O=C(NCC1CCCO1)c1cc2c([nH]c3ccccc32)c(-c2ccc(F)cc2)n1` (centres undefined), the inhibition was 30.9% (active).

On to `COc1ccc(CCNC(=O)c2ccc(CS(=O)(=O)c3ccc(Br)cc3)o2)cc1OC`, for which the inhibition was 35% (active).

`O=C(NCCN1C(=O)S/C(=C\c2cccnc2)C1=O)c1ccc(S(=O)(=O)N2CCCC2)cc1`: the inhibition is 13% (inactive).

For `Cc1nn(-c2ccccc2)c(C)c1NC(=O)COC(=O)c1cc(Cl)ccc1O`, the inhibition was 32.8% (active).

Take `CCOc1ccc(NC(=O)N2CC=C(n3c(=O)[nH]c4ccccc43)CC2)cc1`: the inhibition is 19.3% (inactive).

On to `Cn1c(C(=O)NCCc2ccsc2)cc2c(=O)n(C)c3ccccc3c21`, for which the inhibition is 27.8% (active).

Turning to `COc1ccc(-c2cc(C(=O)Nc3ccccc3O)c3ccccc3n2)cc1`, the inhibition is 32.2% (active).

As for `CSC(=S)N/N=C/c1c[nH]c2ccccc12`, the inhibition is 19.5% (inactive).

Turning to `Cc1ccc(SCc2c(C(=O)N/N=C/c3cccnc3)nnn2-c2nonc2N)cc1`, the inhibition is 38.4% (active).

Consider `COc1ccc(-c2cc(C(=O)N(C)Cc3ccccc3)c3ccccc3n2)cc1`, for which the inhibition is 27.7% (active).

In the case of `O=S1(=O)c2c(cccc2N2CCCCC2)O[C@H](COCc2ccccc2)CN1C1CC1`, the inhibition was 32.5% (active).

Take `O=C(Oc1ccc(-c2nnco2)cc1)c1ccc(F)c(S(=O)(=O)N2CCOCC2)c1`: the inhibition was 32.8% (active).

For `Cc1ccc2c(c1)N(CC(=O)NCCc1ccc(Cl)cc1)C(=O)c1cccnc1O2`, the inhibition is 22.1% (active).

Take `NNC(=O)CNC(c1ccccc1)c1cc(Cl)ccc1NC(=O)c1ccccc1` (centres undefined): the inhibition is 22.9% (active).

Take `O=C(O)c1ccc(NC(=O)c2cn(-c3ccccc3)nc2-c2ccc(Cl)cc2)cc1`: the inhibition is 36.1% (active).

Take `COc1ccc2[nH]c(=O)c(CN(Cc3cccnc3)S(=O)(=O)c3ccccc3F)cc2c1`: the inhibition is 34.9% (active).

Consider `OC(c1ccccc1)(c1ccccc1)C1CCN(CCCOc2ccc(-c3ccsc3)cc2)CC1`, for which the inhibition is 40.2% (active).

As for `O=S(=O)(c1cccs1)N1CCCc2nc(-c3ccc(Br)cc3)ccc21`, the inhibition was 33.3% (active).

Turning to `C=CCC[C@H](Cc1ccc(F)cc1)C(=O)OC[C@H](C)NC(=O)[C@H](CC=C)CC(=O)N(CCO)Cc1ccccc1`, the inhibition was 27.6% (active).

With `COc1cc(OC)cc(C(=O)OCC(=O)Nc2sccc2C(N)=O)c1`, the inhibition was 27.8% (active).

In the case of `Clc1ccc(Nc2ncnc3c2nnn3Cc2ccccc2)cc1`, the inhibition was 9.4% (inactive).

As to `CC(=O)c1ccccc1OCc1ccc(C(=O)c2ccccc2)cc1`, the inhibition is 27% (active).

`COc1ccc(S(=O)(=O)N(CC(=O)NCc2ccco2)c2ccc(F)cc2)cc1`: the inhibition is 19.3% (inactive).

For `O=C(NCCN1CCOCC1)c1ccc(/C=C2\Sc3ccccc3N(Cc3ccc(F)cc3)C2=O)cc1`, the inhibition is 35.2% (active).

For `C[C@H](NC(=O)c1nc[nH]c1C(=O)NCC(=O)OC(C)(C)C)C(=O)OCc1ccccc1`, the inhibition was 23.6% (active).

As to `CSCCC(NC(=O)COc1ccccc1)C(=O)OCCOc1ccc(Br)cc1` (centres undefined), the inhibition was 21.9% (active).

Regarding `CC(=O)N1CCN(C(=O)c2cc(-c3ccc(Cl)s3)nc3ccccc23)CC1`, the inhibition was 26.1% (active).

With `COc1ccc(C2=NOC(Cn3nc(C(=O)NCc4ccc5c(c4)OCO5)cc3-c3ccccc3)C2)cc1` (centres undefined), the inhibition is 34.1% (active).

On to `C[C@@H]1CN([C@@H](C)CO)S(=O)(=O)c2ccc(C#Cc3cccc(F)c3)cc2O[C@H]1CN(C)S(=O)(=O)c1cn(C)cn1`, for which the inhibition was 38.3% (active).

As for `Cn1c2ccccc2c(=O)c2c(=O)n(Cc3ccco3)c(COc3ccccc3)nc21`, the inhibition was 21.8% (active).

In the case of `Cc1cccc(C)c1NC(=O)CNC(=O)C1CCCC1`, the inhibition is 5.58% (inactive).

As to `COc1ccc(NC(=O)C2CCCN(S(=O)(=O)c3cccc4cccnc34)C2)cc1OC` (centres undefined), the inhibition was 29.3% (active).

For the molecule `N#Cc1cccc(NC(=O)COC(=O)c2ccccc2C(=O)c2ccc(Cl)c([N+](=O)[O-])c2)c1`, the inhibition was 36.1% (active).

Take `CCN1CCc2c(C#N)c(NCc3ccccc3)nc(NCCO)c2C1`: the inhibition is 5.04% (inactive).

Regarding `CCOc1cc(/C=N/NC(=O)c2cc(-c3ccccc3)nc3ccccc23)ccc1O`, the inhibition was 19% (inactive).

In the case of `O=C(NCCN1CCOCC1)c1ccccc1N1C(=O)[C@@H]2Cc3c([nH]c4ccccc34)C(c3cccc(Cl)c3)N2C1=O` (some centres undefined), the inhibition is 26.3% (active).

On to `COc1ccc(/C=C/C(=O)Nc2ccc(C34CC5CC(CC(O)(C5)C3)C4)cc2)cc1OC`, for which the inhibition was 37% (active).

As to `Cc1ccc(-n2c(C)cc(/C=N\NC(=O)CC(=O)NC(C)C)c2C)cc1`, the inhibition was 7.15% (inactive).

Take `COc1ccc(S(=O)(=O)N2CCCC(C(=O)Nc3ccc(NC(=O)c4ccccn4)cc3)C2)cc1` (centres undefined): the inhibition is 29.2% (active).

Turning to `CC(C)Oc1cc(F)ccc1-c1cc(C(=O)Nc2ccc(F)cc2)[nH]n1`, the inhibition was 26.3% (active).

On to `COC(=O)C1=C(C)N(Cc2ccc(F)cc2)C(=S)NC1c1cccc(Cl)c1` (centres undefined), for which the inhibition is 23.3% (active).

On to `COc1ccc(-c2nn(-c3ccccc3)cc2C(=O)Nc2nccs2)cc1OC`, for which the inhibition is 24.8% (active).

With `COC(=O)c1sccc1NC(=O)c1cc(OC)c(OC)c(OC)c1`, the inhibition is 21.3% (inactive).

The values are drawn from PubChem BioAssay AID651780 (The Scripps Research Institute Molecular Screening Center, 2012).
